From PubChem BioAssay (Tox21)
Records with an inconclusive call do not appear. A call without a number means that no potency is given here. Active and inactive are the calls of the source. Calls follow the shape of the dose curve; as a rule, active = well fitted cell-killing curve with a large enough effect in the repeat runs; inconclusive = weak or mixed curves, or effect the other way; inactive = flat fitted curve, though single readings scatter.

Legend:
[1] = cAMP Responsive Elements (CRE) small molecule antagonists, cell-based qHTS assay: qHTS cell viability counter screen (AID 2060913); conditions: CRE-bla HEK293T viability, CellTiter-Glo luminescence, 5 h; series mostly up to 92.4 µM; also: nearly all actives have a fitted effect of over 40% in size; also: potency is read from the fitted curve at half-maximal effect
Outline: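 HEK293T CRE-bla, 2,000 cells/well, 18 h preincubation; cpd in DMSO + NKH477 0.25 uM final, 3 h 37 C/5% CO2; LiveBLAzer 2 h RT, then CellTiter-Glo 30 min RT, luminescence.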

[2] = cAMP Responsive Elements (CRE) small molecule agonists, cell-based qHTS assay: qHTS cell viability counter screen (AID 2060914); conditions: CRE-bla HEK293T viability, CellTiter-Glo luminescence, 5 h; series mostly up to 92.4 µM;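 also: viability read after 3 h of compound exposure; nearly all actives have a fitted effect of over 50% in size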
Outline: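 CRE-bla HEK293T cells in 10% dialyzed FBS medium were exposed to compounds for 3 h at 37C after 18 h plating. CellTiter-Glo was then added in the same wells, and luminescence was read after 30 min at room temperature.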

SMILES | Potency [1] | Potency [2]
CCOP(=S)(OCC)SCn1c(=O)oc2cc(Cl)ccc21 | inactive | inactive
CCOP(=O)(OCC)SCCSCC | inactive | inactive
C[C@]12CC[C@H]3[C@@H](CCC4=CC(=O)CC[C@@]43C)[C@@H]1CC[C@@H]2O | inactive | inactive
Cc1ccc(Cl)c(O)c1 | inactive | inactive
CNC(=O)N(C)c1nc2ccccc2s1 | inactive | inactive
FC(F)(F)c1ccc(Cl)cc1 | inactive | inactive
CC(C)(C)NCC(O)c1cc(Cl)c(N)c(C(F)(F)F)c1 (configuration not stated) | inactive | inactive
CC(C)CP(=S)(S)CC(C)C | inactive | inactive
C1CC2OC2CC1C1CO1 (configuration not stated) | inactive | inactive
O=P(Oc1ccccc1)(Oc1ccccc1)Oc1ccccc1 | inactive | inactive
CCNc1nc(Cl)nc(NC(C)(C)C)n1 | inactive | inactive
NN=C(N)N | inactive | inactive
CCOP(=S)(OCC)Oc1cc(C)nc(N(CC)CC)n1 | inactive | inactive
Cc1nc(N(C)C)nc(OC(=O)N(C)C)c1C | inactive | inactive
CC(C)(OOC(C)(C)c1ccccc1)c1ccccc1 | inactive | inactive
COP(=S)(OC)Oc1ccc(S(N)(=O)=O)cc1 | inactive | inactive
CCN[C@@H](C)Cc1cccc(C(F)(F)F)c1 | inactive | inactive
CC(=O)[O-].CC(=O)[O-].O.O.[Cd+2] | 53.7 µM (active) | inactive
ClCCBr | inactive | inactive
Cc1cc(-c2cc(C)c(N)c(C)c2)cc(C)c1N | inactive | inactive
O=C1NCN(c2ccccc2)C12CCN(CC1COc3ccccc3O1)CC2 (configuration not stated) | inactive | inactive
